Data on seven compounds can be found in PubChem BioAssay (NCI).

Experiment [1] can be described thus: NCI Yeast Anticancer Drug Screen. Data for the rad50 strain (AID 155).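 Note: 0% = growth of vehicle-only cultures of the same strain.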 The following applies: S. cerevisiae rad50 strain growth inhibition, hits give high values. The procedure, abridged:
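DNA repair mutant yeast, compound exposure, growth read-out; inhibition is taken relative to vehicle.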

Experiment [2] can be described thus: NCI Yeast Anticancer Drug Screen. Data for the mec2-1 strain (AID 157). The following applies: S. cerevisiae mec2-1 strain, hits give high values. The procedure, abridged: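 Strain: mec2-1 (DNA repair/cell cycle alteration). Compound exposure, then growth measured; inhibition expressed relative to vehicle.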
Experiment [3] is described as follows: NCI Yeast Anticancer Drug Screen. Data for the sgs1 mgt1 strain (AID 161).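 Note: 0% = growth of cultures given vehicle only.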 The following applies: S. cerevisiae sgs1 mgt1 strain, hits give high values. In short, it runs like this: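 Genetically altered yeast, compound exposure, growth inhibition relative to vehicle.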
A short description of experiment [4]: NCI Yeast Anticancer Drug Screen. Data for the cln2 rad14 strain (AID 165).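 Note: 0% = growth equal to vehicle treated cultures.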 The following applies: S. cerevisiae cln2 rad14 strain, hits give high values. The procedure, abridged: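 Compounds are applied to the cln2 rad14 yeast strain, and growth is then compared with that of vehicle-treated cultures to give inhibition.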
The nature of experiment [5]: NCI Yeast Anticancer Drug Screen. Data for the bub3 strain (AID 167). The following applies: S. cerevisiae bub3 mutant strain, hits give high values. In short, it runs like this:
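In this screen, a yeast mutant lacking normal mitotic checkpoint function is challenged with compound. Relative growth versus vehicle gives the inhibition value.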

Experiment [6] can be described thus: NCI Yeast Anticancer Drug Screen. Data for the mlh1 rad18 strain (AID 175). The following applies: S. cerevisiae mlh1 rad18 strain growth inhibition, hits give high values. In short, it runs like this:
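Read-out is yeast growth inhibition, calculated against vehicle-only controls. The compound was applied to a strain engineered with DNA damage repair alterations.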

[7] abbreviates: at 5.0 µM (retest, dose inferred, filed as 0.5).
Setting [8] is: at 50.0 µM (retest, dose inferred, filed as 5.0).

About 79,000 compounds went through this panel and 15% of them were active in at least one assay; those are over-represented in the sample as a whole. Unmarked numbers belong to inactive results. Activity calls are given as the source filed them. Cut-off read from the data, not from the text of the source: active = growth inhibition above about 70%; inactive = the rest.

As for `CCOc1ccccc1N1C(=O)C=CC1=O`, the growth inhibition is 57% in experiment [1] (setting [7]); 67% in experiment [1] (setting [8]); 92% (active) in experiment [1] (at 50.0 µM); 60% in experiment [2] (setting [7]); 75% (active) in experiment [2] (setting [8]); 93.6% (active) in experiment [2] (at 50.0 µM). Further, the growth inhibition in experiment [3] (setting [7]) was 99% (active); in experiment [3] (setting [8]) it was 100% (active); in experiment [3] (at 50.0 µM) it was 93.8% (active); in experiment [4] (setting [7]), 99% (active); in experiment [4] (setting [8]), 100% (active); in experiment [4] (at 50.0 µM) it was 90.5% (active). Further, the growth inhibition in experiment [5] (setting [7]) is 100% (active); in experiment [5] (setting [8]) it was 100% (active); in experiment [5] (at 50.0 µM), 92.3% (active); in experiment [6] (setting [7]), 42%; in experiment [6] (setting [8]), 58%; in experiment [6] (at 50.0 µM), 92.5% (active).

In the case of `Cc1ccc(C)c(NC(=O)CC2SC(=Nc3ccccc3Cl)NC2=O)c1` (stereo unspecified), the growth inhibition in experiment [1] (setting [7]) is 23%; in experiment [1] (setting [8]), 65%; in experiment [1] (at 50.0 µM), 79% (active); in experiment [2] (setting [7]), 24%; in experiment [2] (setting [8]) it was 60%; in experiment [2] (at 50.0 µM) it was 58.9%. The growth inhibition in experiment [3] (setting [7]) is 25%; in experiment [3] (setting [8]), 91% (active); in experiment [3] (at 50.0 µM), 65.3%; in experiment [4] (setting [7]) it was 23%; in experiment [4] (setting [8]), 55%; in experiment [4] (at 50.0 µM), 78% (active). In addition, the growth inhibition in experiment [5] (setting [7]) is 33%; in experiment [5] (setting [8]) it was 85% (active); in experiment [5] (at 50.0 µM) it was 75.9% (active); in experiment [6] (setting [7]), 31%; in experiment [6] (setting [8]) it was 82% (active); in experiment [6] (at 50.0 µM), 64.5%.

On to `CC(C)C(=O)NNc1ccccc1`, for which the growth inhibition is 28% in experiment [1] (setting [7]); 77% (active) in experiment [1] (setting [8]); 93.1% (active) in experiment [1] (at 50.0 µM); 1% in experiment [2] (setting [7]); 57% in experiment [2] (setting [8]); 34.2% in experiment [2] (at 50.0 µM). Besides, the growth inhibition was 18% in experiment [3] (setting [7]); 70% (active) in experiment [3] (setting [8]); 87.2% (active) in experiment [3] (at 50.0 µM); 15% in experiment [4] (setting [7]); 67% in experiment [4] (setting [8]); 93.2% (active) in experiment [4] (at 50.0 µM). For the same compound, the growth inhibition in experiment [5] (setting [7]) was 21%; in experiment [5] (setting [8]), 95% (active); in experiment [5] (at 50.0 µM), 70.4% (active); in experiment [6] (setting [7]), 39%; in experiment [6] (setting [8]) it was 92% (active); in experiment [6] (at 50.0 µM) it was 83.2% (active).

Regarding `Clc1ccc2[nH]c(-c3ccccc3)c(-c3ccccn3)c2c1`, the growth inhibition in experiment [1] (setting [7]) is 81% (active); in experiment [1] (setting [8]), 94% (active); in experiment [1] (at 50.0 µM), 96.2% (active); in experiment [2] (setting [7]), 80% (active); in experiment [2] (setting [8]) it was 98% (active); in experiment [2] (at 50.0 µM), 94.5% (active). For the same compound, the growth inhibition was 93% (active) in experiment [3] (setting [7]); 98% (active) in experiment [3] (setting [8]); 97.7% (active) in experiment [3] (at 50.0 µM); 81% (active) in experiment [4] (setting [7]); 97% (active) in experiment [4] (setting [8]); 94% (active) in experiment [4] (at 50.0 µM). Further, the growth inhibition in experiment [5] (setting [7]) is 93% (active); in experiment [5] (setting [8]) it was 97% (active); in experiment [5] (at 50.0 µM) it was 96.7% (active); in experiment [6] (setting [7]) it was 96% (active); in experiment [6] (setting [8]) it was 97% (active); in experiment [6] (at 50.0 µM), 95.4% (active).

`C[CH2][Sn]([CH2]C)([O]C(=O)c1cccc(OC)c1)[O][Sn]([CH2]C)([CH2]C)[O]C(=O)c1cccc(OC)c1`: the growth inhibition is 31% in experiment [1] (setting [7]); 69% in experiment [1] (setting [8]); 59.5% in experiment [1] (at 50.0 µM); 30% in experiment [2] (setting [7]); 79% (active) in experiment [2] (setting [8]); 39.2% in experiment [2] (at 50.0 µM). Further, the growth inhibition in experiment [3] (setting [7]) is 36%; in experiment [3] (setting [8]), 76% (active); in experiment [3] (at 50.0 µM), 37.5%; in experiment [4] (setting [7]), 30%; in experiment [4] (setting [8]), 58%; in experiment [4] (at 50.0 µM), 40.8%. In addition, the growth inhibition is 30% in experiment [5] (setting [7]); 86% (active) in experiment [5] (setting [8]); 37.5% in experiment [5] (at 50.0 µM); 40% in experiment [6] (setting [7]); 74% (active) in experiment [6] (setting [8]); 56.5% in experiment [6] (at 50.0 µM).

Regarding `COc1ccc(N=N/N=c2\sc3cc(OC)ccc3n2C)cc1`, the growth inhibition in experiment [1] (setting [7]) was 7%; in experiment [1] (setting [8]), 80% (active); in experiment [1] (at 50.0 µM), 29.4%; in experiment [2] (setting [7]) it was 3%; in experiment [2] (setting [8]) it was 46%; in experiment [2] (at 50.0 µM) it was 5.1%. Further, the growth inhibition was -2% in experiment [3] (setting [7]); 22% in experiment [3] (setting [8]); 11.9% in experiment [3] (at 50.0 µM); -2% in experiment [4] (setting [7]); 63% in experiment [4] (setting [8]); 24.5% in experiment [4] (at 50.0 µM). Also, the growth inhibition in experiment [5] (setting [7]) is -5%; in experiment [5] (setting [8]), 36%; in experiment [5] (at 50.0 µM) it was -3.4%; in experiment [6] (setting [7]) it was -6%; in experiment [6] (setting [8]), 71% (active); in experiment [6] (at 50.0 µM) it was 46.8%.

With `COc1ccc(NC(=O)OC(C)C)c(OC)c1`, the growth inhibition in experiment [1] (setting [7]) is 2%; in experiment [1] (setting [8]), 10%; in experiment [1] (at 50.0 µM), -2.75%; in experiment [2] (setting [7]), -4%; in experiment [2] (setting [8]) it was 4%; in experiment [2] (at 50.0 µM) it was 6.45%. Also, the growth inhibition in experiment [3] (setting [7]) is -3%; in experiment [3] (setting [8]) it was 7%; in experiment [3] (at 50.0 µM), -21.4%; in experiment [4] (setting [7]), 5%; in experiment [4] (setting [8]), 2%; in experiment [4] (at 50.0 µM) it was 45.4%. Further, the growth inhibition was 15% in experiment [5] (setting [7]); 42% in experiment [5] (setting [8]); 18.4% in experiment [5] (at 50.0 µM); 3% in experiment [6] (setting [7]); 8% in experiment [6] (setting [8]); -10.8% in experiment [6] (at 50.0 µM).
